Results from PubChem BioAssay (NCI).
This is part of a sample that, as a whole, favours compounds with a hit. Of some 79,000 tested, about 15% had one in any assay. Values without a mark were called inactive. Active and inactive are the calls of the source. Rule as the data show it: active = growth inhibition above about 70%; inactive = the rest.

Assays:
[1] = NCI Yeast Anticancer Drug Screen. Data for the mlh1 strain (AID 171);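 also: 0% = growth of vehicle-treated control cultures of the same strain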; settings: S. cerevisiae mlh1 strain growth inhibition, active compounds read high
Method in brief: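 Vehicle-normalised growth inhibition of a repair- or checkpoint-altered yeast strain following compound treatment.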

[2] = NCI Yeast Anticancer Drug Screen. Data for the sgs1 strain (AID 173);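 also: 0% = growth of vehicle-only control cultures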; settings: S. cerevisiae sgs1 mutant, active compounds read high
Method in brief: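 Screen format: yeast with repair or checkpoint alterations, compound exposure, growth read relative to vehicle.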

[3] = NCI Yeast Anticancer Drug Screen. Data for the mlh1 rad18 strain (AID 175); settings: S. cerevisiae mlh1 rad18 strain growth inhibition, active compounds read high
Method in brief: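 Vehicle-treated cultures served as the reference for growth inhibition in a yeast strain carrying DNA damage repair alterations exposed to each compound.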

[4] = NCI Yeast Anticancer Drug Screen. Data for the rad18 strain (AID 177); settings: S. cerevisiae rad18 mutant growth inhibition, active compounds read high
Method in brief: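 Test articles were incubated with altered yeast defective in DNA damage repair. Results are given as inhibition of growth versus vehicle.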

[5] = NCI Yeast Anticancer Drug Screen. Data for the rad52 strain (AID 147);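 also: 0% = growth of vehicle-treated control cultures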; settings: S. cerevisiae rad52 mutant growth inhibition, active compounds read high
Method in brief: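 Vehicle-treated cultures served as the reference for growth inhibition of compound-exposed yeast bearing a DNA repair mutation.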

[6] = NCI Yeast Anticancer Drug Screen. Data for the wt1 strain (AID 149);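 also: 0% = growth of vehicle-treated wt1 cultures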; settings: S. cerevisiae wt1 strain (SPY 50644) growth inhibition, active compounds read high
Method in brief: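 Measured: growth of wt1 yeast under compound versus vehicle treatment, reported as inhibition.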

[7] = NCI Yeast Anticancer Drug Screen. Data for the rad50EPP+ strain (AID 151);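 also: 0% = growth of vehicle-treated control cultures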; settings: S. cerevisiae rad50 mutant strain, active compounds read high
Method in brief: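 In this screen, rad50EPP+ yeast were exposed to compounds. Growth inhibition was scored against vehicle-treated controls.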

[8] = NCI Yeast Anticancer Drug Screen. Data for the rad50 strain (AID 155);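 also: 0% = growth of vehicle-only cultures of the same strain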; settings: S. cerevisiae rad50 strain growth inhibition, active compounds read high
Method in brief: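 Growth of the mutant yeast was measured after compound exposure and referenced to vehicle-treated cultures.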

[9] = NCI Yeast Anticancer Drug Screen. Data for the mec2-1 strain (AID 157); settings: S. cerevisiae mec2-1 strain, active compounds read high
Method in brief: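 Vehicle-treated cultures served as reference for growth inhibition of compound-exposed mec2-1 yeast.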

[10] = NCI Yeast Anticancer Drug Screen. Data for the rad14 strain (AID 159);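 also: 0% = growth of vehicle-treated control cultures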; settings: S. cerevisiae rad14 strain growth inhibition, active compounds read high
Method in brief: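 Here, inhibition of yeast growth was measured after compound exposure, using a strain with a genetic defect in DNA damage repair and vehicle-treated cultures as the reference.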

[11] = NCI Yeast Anticancer Drug Screen. Data for the sgs1 mgt1 strain (AID 161);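 also: 0% = growth of cultures given vehicle only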; settings: S. cerevisiae sgs1 mgt1 strain, active compounds read high
Method in brief: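 Mutant yeast exposed to compound; growth scored against vehicle-only wells.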

[12] = NCI Yeast Anticancer Drug Screen. Data for the CLN2oe strain (AID 163);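 also: 0% = growth of vehicle-only control cultures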; settings: S. cerevisiae CLN2oe strain, active compounds read high
Method in brief: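 Inhibition relative to vehicle-treated yeast is reported. Cells: strain with genetic alteration in cell-cycle control, grown with compound.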

[13] = NCI Yeast Anticancer Drug Screen. Data for the cln2 rad14 strain (AID 165);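 also: 0% = growth equal to vehicle treated cultures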; settings: S. cerevisiae cln2 rad14 strain, active compounds read high
Method in brief: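 Each compound was tested on cln2 rad14 yeast. Inhibition of growth was calculated against vehicle-exposed controls.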

[14] = NCI Yeast Anticancer Drug Screen. Data for the bub3 strain (AID 167); settings: S. cerevisiae bub3 mutant strain, active compounds read high
Method in brief: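 Whole-cell yeast assay. The mutant strain was incubated with compounds, and growth inhibition was determined by comparison with vehicle-treated cells.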

[15] = NCI Yeast Anticancer Drug Screen. Data for the wt2 strain (AID 169);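 also: 0% = growth of vehicle-treated yeast cultures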; settings: S. cerevisiae wt2 strain growth inhibition, active compounds read high
Method in brief: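 Inhibition of yeast growth was determined after compound treatment, normalised to controls receiving only vehicle.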

[16] = at 5.0 µM (retest, dose inferred, filed as 0.5)
[17] = at 50.0 µM (retest, dose inferred, filed as 5.0)

## CN(CCc1ccccn1)c1ccc2c(c1)Cc1ccccc1-2
[1]; at 33.0 µM
  growth inhibition: 15%
[1]; at 100.0 µM
  growth inhibition: 31%
[2]; at 1.2 µM
  growth inhibition: 26%
[2]; at 3.7 µM
  growth inhibition: 71% (active)
[2]; at 11.0 µM
  growth inhibition: 88% (active)
[2]; at 33.0 µM
  growth inhibition: 87% (active)
[2]; at 100.0 µM
  growth inhibition: 88% (active)
[3]; [16]
  growth inhibition: 20%
[3]; [17]
  growth inhibition: 72% (active)
[3]; at 50.0 µM
  growth inhibition: 77.4% (active)
[4]; at 1.2 µM
  growth inhibition: 46%
[4]; at 3.7 µM
  growth inhibition: 89% (active)
[4]; at 11.0 µM
  growth inhibition: 95% (active)
[4]; at 33.0 µM
  growth inhibition: 94% (active)
[4]; at 100.0 µM
  growth inhibition: 94% (active)

## O=C1NC(=O)C2C3C=CC(C3)C12 (stereo unspecified)
[5]; at 1.2 µM
  growth inhibition: -7%
[5]; at 3.7 µM
  growth inhibition: 0%
[5]; at 11.0 µM
  growth inhibition: -2%
[5]; at 33.0 µM
  growth inhibition: -7%
[5]; at 100.0 µM
  growth inhibition: -7%
[6]; at 1.2 µM
  growth inhibition: -5%
[6]; at 3.7 µM
  growth inhibition: -5%
[6]; at 11.0 µM
  growth inhibition: -7%
[6]; at 33.0 µM
  growth inhibition: -7%
[6]; at 100.0 µM
  growth inhibition: -5%
[7]; at 1.2 µM
  growth inhibition: 2%
[7]; at 3.7 µM
  growth inhibition: 21%
[7]; at 11.0 µM
  growth inhibition: 67%
[7]; at 33.0 µM
  growth inhibition: 91% (active)
[7]; at 100.0 µM
  growth inhibition: 97% (active)
[8]; at 1.2 µM
  growth inhibition: -6%
[8]; at 3.7 µM
  growth inhibition: -4%
[8]; [16]
  growth inhibition: -149%
[8]; at 11.0 µM
  growth inhibition: 5%
[8]; at 33.0 µM
  growth inhibition: 8%
[8]; [17]
  growth inhibition: -66%
[8]; at 50.0 µM
  growth inhibition: 3.3%
[8]; at 100.0 µM
  growth inhibition: 0%
[9]; at 1.2 µM
  growth inhibition: -1%
[9]; at 3.7 µM
  growth inhibition: 0%
[9]; [16]
  growth inhibition: -46%
[9]; at 11.0 µM
  growth inhibition: 1%
[9]; at 33.0 µM
  growth inhibition: 1%
[9]; [17]
  growth inhibition: -42%
[9]; at 50.0 µM
  growth inhibition: -2%
[9]; at 100.0 µM
  growth inhibition: -2%
[10]; at 1.2 µM
  growth inhibition: -1%
[10]; at 3.7 µM
  growth inhibition: 3%
[10]; at 11.0 µM
  growth inhibition: 0%
[10]; at 33.0 µM
  growth inhibition: -2%
[10]; at 100.0 µM
  growth inhibition: -1%
[11]; [16]
  growth inhibition: 31%
[11]; [17]
  growth inhibition: 93% (active)
[11]; at 50.0 µM
  growth inhibition: 94.3% (active)
[12]; at 1.2 µM
  growth inhibition: -4%
[12]; at 3.7 µM
  growth inhibition: -1%
[12]; at 11.0 µM
  growth inhibition: 0%
[12]; at 33.0 µM
  growth inhibition: -6%
[12]; at 100.0 µM
  growth inhibition: -3%
[13]; [16]
  growth inhibition: -55%
[13]; [17]
  growth inhibition: -54%
[13]; at 50.0 µM
  growth inhibition: -13.2%
[14]; at 1.2 µM
  growth inhibition: -5%
[14]; at 3.7 µM
  growth inhibition: -4%
[14]; [16]
  growth inhibition: -64%
[14]; at 11.0 µM
  growth inhibition: -7%
[14]; at 33.0 µM
  growth inhibition: -8%
[14]; [17]
  growth inhibition: -62%
[14]; at 50.0 µM
  growth inhibition: -3.55%
[14]; at 100.0 µM
  growth inhibition: -5%
[15]; at 1.2 µM
  growth inhibition: -5%
[15]; at 3.7 µM
  growth inhibition: 40%
[15]; at 11.0 µM
  growth inhibition: 94% (active)
[15]; at 33.0 µM
  growth inhibition: 97% (active)
[15]; at 100.0 µM
  growth inhibition: 98% (active)
[1]; at 1.2 µM
  growth inhibition: 1%
[1]; at 3.7 µM
  growth inhibition: 12%
[1]; at 11.0 µM
  growth inhibition: 79% (active)
[1]; at 33.0 µM
  growth inhibition: 95% (active)
[1]; at 100.0 µM
  growth inhibition: 97% (active)
[2]; at 1.2 µM
  growth inhibition: -4%
[2]; at 3.7 µM
  growth inhibition: 63%
[2]; at 11.0 µM
  growth inhibition: 97% (active)
[2]; at 33.0 µM
  growth inhibition: 98% (active)
[2]; at 100.0 µM
  growth inhibition: 98% (active)
[3]; [16]
  growth inhibition: -124%
[3]; [17]
  growth inhibition: -123%
[3]; at 50.0 µM
  growth inhibition: 10.6%
[4]; at 1.2 µM
  growth inhibition: -2%
[4]; at 3.7 µM
  growth inhibition: 0%
[4]; at 11.0 µM
  growth inhibition: 0%
[4]; at 33.0 µM
  growth inhibition: 0%
[4]; at 100.0 µM
  growth inhibition: 1%

## CCNc1nnc(CSc2nc(-c3ccccc3)c(-c3ccccc3)[nH]2)s1
[5]; at 1.2 µM
  growth inhibition: -6%
[5]; at 3.7 µM
  growth inhibition: 14%
[5]; at 11.0 µM
  growth inhibition: -1%
[5]; at 33.0 µM
  growth inhibition: 86% (active)
[5]; at 100.0 µM
  growth inhibition: 80% (active)
[6]; at 1.2 µM
  growth inhibition: -4%
[6]; at 3.7 µM
  growth inhibition: -9%
[6]; at 11.0 µM
  growth inhibition: -19%
[6]; at 33.0 µM
  growth inhibition: 81% (active)
[6]; at 100.0 µM
  growth inhibition: 77% (active)
[7]; at 1.2 µM
  growth inhibition: 9%
[7]; at 3.7 µM
  growth inhibition: 13%
[7]; at 11.0 µM
  growth inhibition: 12%
[7]; at 33.0 µM
  growth inhibition: 4%
[7]; at 100.0 µM
  growth inhibition: 5%
[8]; at 1.2 µM
  growth inhibition: -3%
[8]; at 3.7 µM
  growth inhibition: -15%
[8]; [16]
  growth inhibition: 7%
[8]; at 11.0 µM
  growth inhibition: -13%
[8]; at 33.0 µM
  growth inhibition: 77% (active)
[8]; [17]
  growth inhibition: 94% (active)
[8]; at 50.0 µM
  growth inhibition: 79.3% (active)
[8]; at 100.0 µM
  growth inhibition: 76% (active)
[9]; at 1.2 µM
  growth inhibition: 8%
[9]; at 3.7 µM
  growth inhibition: 0%
[9]; [16]
  growth inhibition: -8%
[9]; at 11.0 µM
  growth inhibition: -8%
[9]; at 33.0 µM
  growth inhibition: 73% (active)
[9]; [17]
  growth inhibition: 93% (active)
[9]; at 50.0 µM
  growth inhibition: 66%
[9]; at 100.0 µM
  growth inhibition: 77% (active)
[10]; at 1.2 µM
  growth inhibition: -10%
[10]; at 3.7 µM
  growth inhibition: -4%
[10]; at 11.0 µM
  growth inhibition: -51%
[10]; at 33.0 µM
  growth inhibition: 58%
[10]; at 100.0 µM
  growth inhibition: 55%
[11]; [16]
  growth inhibition: 7%
[11]; [17]
  growth inhibition: 97% (active)
[11]; at 50.0 µM
  growth inhibition: 64.8%
[12]; at 1.2 µM
  growth inhibition: 5%
[12]; at 3.7 µM
  growth inhibition: -7%
[12]; at 11.0 µM
  growth inhibition: 5%
[12]; at 33.0 µM
  growth inhibition: 85% (active)
[12]; at 100.0 µM
  growth inhibition: 76% (active)
[13]; [16]
  growth inhibition: 4%
[13]; [17]
  growth inhibition: 97% (active)
[13]; at 50.0 µM
  growth inhibition: 75% (active)
[14]; at 1.2 µM
  growth inhibition: -10%
[14]; at 3.7 µM
  growth inhibition: -29%
[14]; [16]
  growth inhibition: 36%
[14]; at 11.0 µM
  growth inhibition: -23%
[14]; at 33.0 µM
  growth inhibition: 87% (active)
[14]; [17]
  growth inhibition: 97% (active)
[14]; at 50.0 µM
  growth inhibition: 85.2% (active)
[14]; at 100.0 µM
  growth inhibition: 82% (active)
[15]; at 1.2 µM
  growth inhibition: -3%
[15]; at 3.7 µM
  growth inhibition: -9%
[15]; at 11.0 µM
  growth inhibition: -37%
[15]; at 33.0 µM
  growth inhibition: 92% (active)
[15]; at 100.0 µM
  growth inhibition: 83% (active)
[1]; at 1.2 µM
  growth inhibition: 3%
[1]; at 3.7 µM
  growth inhibition: 5%
[1]; at 11.0 µM
  growth inhibition: 0%
[1]; at 33.0 µM
  growth inhibition: 81% (active)
[1]; at 100.0 µM
  growth inhibition: 66%
[2]; at 1.2 µM
  growth inhibition: 23%
[2]; at 3.7 µM
  growth inhibition: 18%
[2]; at 11.0 µM
  growth inhibition: 18%
[2]; at 33.0 µM
  growth inhibition: 71% (active)
[2]; at 100.0 µM
  growth inhibition: 80% (active)
[3]; [16]
  growth inhibition: -1%
[3]; [17]
  growth inhibition: 93% (active)
[3]; at 50.0 µM
  growth inhibition: 86.3% (active)
[4]; at 1.2 µM
  growth inhibition: 12%
[4]; at 3.7 µM
  growth inhibition: 16%
[4]; at 11.0 µM
  growth inhibition: 13%
[4]; at 33.0 µM
  growth inhibition: 89% (active)
[4]; at 100.0 µM
  growth inhibition: 79% (active)
